HT1080 IDH1KD tx = HT-1080 IDH1 knockdown cell toxicity (counter line); HT-1080 IDH1 knockdown viability, ATP luminescence, 48 h; Potency, µM (series often up to 46.1 µM), for inactives: at the highest dose activity, negative = toxicity, usual class: cytotoxic; hit rate 2% among 360,000; AID 686971;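 further: potency means the concentration at half of the fitted maximal effect; 0% = DMSO wells and -100% = cell-free medium wells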
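Luminescent ATP read-out (CellTiter-Glo, 10 min at room temperature) after 48 h compound exposure at 37 °C gave viability of IDH1-knockdown HT-1080 cells. Activity was normalised to DMSO and cell-free wells, then fitted as concentration-response curves.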
IL-1B inflam inh = inhibitors of inflammasome signaling (IL-1 beta secretion); hit rate 4.7% among 360,000; activity change, % at 57.5 µM; THP-1 LPS/ATP IL-1B secretion, AlphaLISA, 16 h; stronger effect = lower value; in the data active means activity change below about -50%; inconclusive means mostly about -30% to -49%
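THP-1 cells pretreated 1 hr with compounds (up to 57.5 uM final), then stimulated with LPS (250 ng/mL final) plus ATP (1.25 mM final); secreted IL-1B measured by AlphaLISA after 16 hr, decreased signal indicating inhibition.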
TDP1 cell noCPT = qHTS for Inhibitors of human tyrosyl-DNA phosphodiesterase 1 (TDP1): qHTS in cells in absence of CPT; DT40 Tdp1-/- hTDP1 cells, no CPT, ATP luminescence, 48 h; Potency, µM (doses to about 46.2 µM), for inactives: at the top dose activity change, negative = growth inhibition, actives largely listed as inhibitors; hit rate 15% among 420,000; AID 686978, 2013; further: potency means the concentration at half of the fitted maximal effect; nearly all actives have a fitted effect of over 55% in size
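No-CPT arm: Tdp1-/-;hTDP1 DT40 cells (400/well) plus compounds, incubated ≥48 hr at 37 °C. Readout CellTiter-Glo luminescence.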
DT40 TDP1 CPT = DT40-hTDP1 cell growth loss with CPT. chicken DT40 Tdp1-/-;hTDP1 cells + 20 nM CPT, ATP luminescence, 48 h. Potency, µM (highest dose often 46.2 µM), inactives show at the top dose activity change, negative = growth inhibition, most hits filed as inhibitors. hit rate 12% among 420,000; further: potency means the concentration at half of the fitted maximal effect; nearly all actives have a fitted effect of over 55% in size
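Chicken DT40 Tdp1-/- cells stably complemented with human TDP1 were seeded at 400 cells/well in medium containing 20 nM camptothecin, exposed to pin-transferred compounds, and grown at 37 °C for at least 48 hr. Viability was read as ATP luminescence.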
HT1080NT lethal = kills 2HG-producing HT-1080-NT fibrosarcoma cells; HT-1080-NT fibrosarcoma viability, CellTiter-Glo ATP luminescence, 48 h; Potency, µM (series often up to 46.1 µM), for inactives: at the highest dose activity, negative = less viability, actives largely listed as cytotoxic; hit rate 1.6% among 360,000;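 further: NT is the 2HG producing partner of a matched IDH1 knockdown line; potency means the concentration at half of the fitted maximal effect; 0% = DMSO-treated cells and -100% = media-only wells without cells; nearly all actives have a fitted effect of over 55% in size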
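Luminescent CellTiter-Glo readout after 48 hours of compound exposure at 37 degrees C defined viability of HT-1080-NT cells. Activity was normalized to DMSO wells and cell-free media wells; concentration-response curves were fitted and assigned curve classes.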
The depositor's hits bear a star; u = inconclusive; x = no result given; [ ] = another dose, or the depositor's remark. Sampled rows, rich in hits. Any-hit rate of the full collection: about 19%. Unless noted, the call rests on the fitted dose curve; in most records, active means well fitted curve in the direction sought with a large enough effect; inconclusive means small, poorly fitted or top-dose-only effect, or another doubt; inactive means no such curve, though single readings can be large; an effect the other way counts as inactive or inconclusive. Unless noted, on the % scale 0 is the no-effect control and ±100 the full control effect.

SMILES	HT1080 IDH1KD tx	IL-1B inflam inh	TDP1 cell noCPT	DT40 TDP1 CPT	HT1080NT lethal
COc1cccc(CCNc2ncnc3c2nnn3C)c1	x	x	8.2µM*	u	x
COc1ccccc1NC(=O)Nc1ccnn1C1CCN(C(=O)c2cccnc2)CC1	-1%	5	-6%	-2%	-4%
NC(=O)C1CCN(C(=O)CC2(CC(=O)O)CCCC2)CC1	11%	-7	-2%	8%	-6%
COc1ccc(NC(=O)c2cc3ccccc3cc2O)cc1	u	-99*	u	u	u
CCN(CC(=O)NCC(=O)Nc1ccc(Br)cc1C)Cc1ccccc1	-2%	-63*	u	-19%	-3%
COc1ccc(NC(=O)CSCc2cnn(-c3ccccc3)c2-n2cccc2)cc1	x	x	16µM*	u	x
CCc1ccc(-c2cc(C)no2)cc1S(=O)(=O)N1CCN(c2ccccc2OC)CC1	-3%	-1	u	u	-13%
COC(=O)/C=C1\SC(N)=NC1=O	5%	6	2%	11%	-5%
Cc1c(Cl)cccc1NC(=O)COC(=O)c1c2c(nc3ccccc13)CCN(Cc1ccccc1)C2	u	0	16µM*	u	u
CSc1ccccc1C(=O)N1CCN(c2cccc(Cl)c2)CC1	23µM*	-7	u	u	u
N#Cc1cccc(-c2ccc3ncnc(NCc4cccnc4)c3c2)c1	x	x	-15%	-6%	x
CN1C[C@@H]2C(c3ccc(Cl)nc3)C3(c4ccccc4)CC2(C3)[C@H]1c1ccccc1 (stereo not given in full)	-15%	-11	16µM*	21µM*	-5%
O=C(Nc1cccnc1)Nc1cccc(F)c1	22%	19	13µM*	-28%	17%
Cc1ccc(S(=O)(=O)N2CCOCC2)cc1C(=O)OCC(=O)NC1CCCC(C)C1C (stereo not given)	-12%	20	4.6µM*	15µM*	-3%[9.24 µM]
Cc1ccc(-n2nc(C)c(=O)c(-c3ccccc3)c2NC(=O)C(C)C)cc1	16%	16	-6%	0%	19%
COC(=O)c1ccc(NC(=O)Nc2ccc([N+](=O)[O-])cc2)cc1	-1%	u	2.3µM*	2.6µM*	-1%
COC(=O)CCC(C)N1CCC(Oc2ccc(C(=O)NCc3ccccn3)cc2)CC1 (stereo not given)	14%	12	-2%	2%	17%
CCS(=O)(=O)N1CCc2cc(C(=O)Nc3ccc(OC)c(Cl)c3)ccc21	x	x	18µM*	u	x
CC1(NC(=O)c2cc(S(=O)(=O)N3CCCCC3)ccc2Cl)CCS(=O)(=O)C1 (stereo not given)	-2%	18	-9%	-13%	-8%
CN(CC(=O)Nc1ccc(Cl)c(C(F)(F)F)c1)C(=O)c1cnccn1	-5%	-24	u	u	-6%
CCCCC(=O)/C=C/n1c(=S)oc2ccccc21	3.7µM*	-101*	4.1µM*	5.2µM*	10µM*
COc1cc(CC(=O)NNC(=O)c2cc(C)oc2C)cc(OC)c1OC	4%	-5	10%	12%	6%
COC(=O)C=CSC(=S)C1CCCC1=N (stereo not given)	-7%	-3	-22%	2%	14%
COc1ccc(OCC(=O)Nc2ccccc2N2CCCCC2)cc1	4.1µM*	3	1.6µM*	1.6µM*	3.3µM*
FC(F)(F)C(F)(F)C(F)(F)c1nc2nc(Cl)c(Cl)nc2[nH]1	-16%	27	16µM*	u	-17%
SMILES	HT1080 IDH1KD tx	IL-1B inflam inh	TDP1 cell noCPT	DT40 TDP1 CPT	HT1080NT lethal
Cc1cc(C)cc(-n2ccnc2SCC(=O)Nc2nnc(C)s2)c1	x	x	3.3µM*	4.1µM*	x
CCCOc1cccc(C(=O)N(Cc2ccccc2)C2CCS(=O)(=O)C2)c1 (stereo not given)	5%	25	u	-4%	4%
Cc1ccccc1OCc1ccc(C(=O)N2CCOCC2)o1	12%	-4	-16%	13%	11%
S=C(NCc1ccccc1)Nc1ccc(Oc2ccccc2)cc1	1%	-1	u	-15%	1%
COc1ccc(N(C(=O)c2ccc(Cl)cc2)C2=CC3CCC(C2)N3C)cc1 (stereo not given)	4%	-1	-26%	-19%	-9%
COc1ccc(Nc2ncc3c(n2)CC(c2ccc(OC)cc2)CC3=O)cc1 (stereo not given)	-1%	-28	12µM*	u	-1%
Cc1snnc1C(=O)NC(=S)Nc1ccccc1	-4%	14	13µM*	-29%	17%
COc1ccc(-c2sc3ccccc3c2C#CCCO)cc1	-4%	0	u	26µM*	-2%
CCc1sc(C(=O)Nc2ccc(OC)c(S(=O)(=O)N3CCOCC3)c2)cc1C	-11%	-25	u	u	-1%[9.24 µM]
Cc1ccccc1Nc1nn2c(=O)c3ccccc3nc2s1	3%	10	u	u	4%
Cc1ccc(C(=O)Nc2cccc(S(=O)(=O)N3CCCCC3)c2)cc1[N+](=O)[O-]	-23%	u	u	16µM*	-5%
CCOc1ccccc1NC(=O)c1cc(-c2cc(OC)c(OC)c(OC)c2)nc2ccccc12	-15%	1	7.3µM*	10µM*	-18%
Cn1c(SCc2ccccn2)nnc1-c1ccccc1	6%	-21	1%	5%	12%
CCOC(=O)c1cnc2ccc(OCC)cc2c1N1CCN(c2ccccc2F)CC1	x	x	12µM*	16µM*	x
CCc1ccc2c(c1)N(CC(C)CN(C)C)c1ccccc1S2 (stereo not given)	x	x	15µM*	u	x
O=C(NCC(c1ccco1)N1CCc2ccccc2C1)C(=O)Nc1ccccc1 (stereo not given)	-10%	5	u	u	1%
O=C(Nc1ccc2nn(-c3ccc(F)cc3)nc2c1)c1cccc2c(Cl)cccc12	x	x	21µM*	10µM*	x
COc1cc(=O)n2c(c1C(=O)N(C)Cc1nccs1)CCN(Cc1ccc(F)c(F)c1)CC2	x	x	-27%	u	x
CC(C)CSc1ccccc1NC(=O)c1sc2nc(-c3ccncc3)ccc2c1N	x	x	7.3µM*	5.8µM*	x
Cc1ccc(C2c3[nH]c4ccccc4c3CCN2C(=O)c2ccc(N(C)C)cc2)cc1 (stereo not given)	x	x	21µM*	21µM*	x
Cn1c2ccccc2c(=O)c2cc(C#CC3(O)CCCCC3)ccc21	-9%	-53*	u	16µM*	-1%
COC(=O)c1c(C)nc2ccccc2c1-c1ccccc1	u	5	u	-21%	-25%
Cc1oc(S(=O)(=O)N2CCCCC2)cc1NC(=O)Nc1ccc(F)cc1	8%	-2	u	-19%	-1%
COc1cc2oc(=O)cc(CN3CCOCC3)c2cc1Cl	18%	-12	-14%	-16%	19%
CC(C)N1CCN(Cc2ccoc2)CC1CCO (stereo not given)	10%	42	1%	-5%	4%
CCN(CC)C(=O)Cn1c(=O)n(Cc2ccc(C(=O)NCc3ccccc3Cl)cc2)c(=O)c2ccccc21	x	x	-16%	-3%	x
